Experimental data published in the supplement of paper PMC11732987, “Enantioselective OTUD7B fragment discovery through chemoproteomics screening and high-throughput optimisation” (Communications Chemistry, 2025).

Key:
Experiment in all cases: log2 ratio of Biotin-Ahx-Ub-VS probe labelling (fragment/DMSO); higher = less target engagement (more negative = stronger competition), active = hit call of the paper (q ≤ 0.05, log2 ratio ≤ -1)
Details in all cases: compound concentration: 200 uM; treatment time: 3 h
USP42 = biological target: T1, USP42 (UniProt Q9H9J4)
T1 sequence (whole entry): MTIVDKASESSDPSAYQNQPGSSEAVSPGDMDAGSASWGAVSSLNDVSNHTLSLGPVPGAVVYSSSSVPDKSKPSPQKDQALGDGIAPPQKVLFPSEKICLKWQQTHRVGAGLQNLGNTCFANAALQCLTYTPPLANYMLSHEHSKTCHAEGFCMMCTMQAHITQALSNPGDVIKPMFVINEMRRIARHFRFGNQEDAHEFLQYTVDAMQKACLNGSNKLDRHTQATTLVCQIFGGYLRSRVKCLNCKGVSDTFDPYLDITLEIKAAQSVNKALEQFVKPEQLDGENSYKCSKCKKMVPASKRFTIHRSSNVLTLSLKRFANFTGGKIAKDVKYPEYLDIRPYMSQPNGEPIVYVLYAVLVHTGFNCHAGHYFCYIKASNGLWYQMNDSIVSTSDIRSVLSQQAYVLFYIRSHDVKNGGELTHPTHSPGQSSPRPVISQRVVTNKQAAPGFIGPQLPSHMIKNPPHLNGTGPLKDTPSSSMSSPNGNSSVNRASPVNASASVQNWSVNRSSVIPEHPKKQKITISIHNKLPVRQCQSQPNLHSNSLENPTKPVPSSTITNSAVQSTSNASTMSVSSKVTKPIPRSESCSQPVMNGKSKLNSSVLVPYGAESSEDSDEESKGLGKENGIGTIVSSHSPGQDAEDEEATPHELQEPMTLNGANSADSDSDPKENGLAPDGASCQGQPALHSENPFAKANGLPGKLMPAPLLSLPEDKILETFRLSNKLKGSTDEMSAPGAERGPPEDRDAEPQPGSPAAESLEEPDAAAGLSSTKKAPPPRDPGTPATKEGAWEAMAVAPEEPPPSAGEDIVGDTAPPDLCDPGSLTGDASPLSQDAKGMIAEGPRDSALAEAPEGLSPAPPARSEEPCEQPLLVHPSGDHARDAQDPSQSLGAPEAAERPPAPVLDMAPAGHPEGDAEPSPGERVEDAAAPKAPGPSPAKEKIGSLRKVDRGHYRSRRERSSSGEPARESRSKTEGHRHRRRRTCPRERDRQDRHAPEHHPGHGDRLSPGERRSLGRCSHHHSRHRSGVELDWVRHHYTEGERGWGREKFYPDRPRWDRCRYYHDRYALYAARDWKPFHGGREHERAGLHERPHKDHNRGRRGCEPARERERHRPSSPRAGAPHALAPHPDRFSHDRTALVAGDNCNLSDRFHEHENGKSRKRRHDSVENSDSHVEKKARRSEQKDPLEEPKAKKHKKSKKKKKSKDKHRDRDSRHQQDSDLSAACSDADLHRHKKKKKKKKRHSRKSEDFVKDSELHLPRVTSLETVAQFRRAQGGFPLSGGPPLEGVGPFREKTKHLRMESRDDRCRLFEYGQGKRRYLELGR
Procedure, shortened: (§1)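 Labelling with Biotin-Ahx-Ub-VS (0.5 µM final, 1 h) followed a 3 h triplicate treatment of HEK293T lysate (495 µg per sample, Tris/CHAPS/IGEPAL buffer with protease inhibitors) with fragment at 200 µM or vehicle. Labelled DUBs were NeutrAvidin-enriched, digested with LysC and trypsin, and run by diaPASEF LC-MS/MS. The values, average log2 fragment/vehicle ratios by unpaired t-test, come from global-median-normalised Spectronaut label-free quantities. Proteins with ≥2 unique peptides were used.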

USP46 = USP46 (UniProt P62068)
Procedure, shortened: as §1

USP47 = biological target: T2, USP47 (UniProt Q96K76)
T2 sequence (whole entry): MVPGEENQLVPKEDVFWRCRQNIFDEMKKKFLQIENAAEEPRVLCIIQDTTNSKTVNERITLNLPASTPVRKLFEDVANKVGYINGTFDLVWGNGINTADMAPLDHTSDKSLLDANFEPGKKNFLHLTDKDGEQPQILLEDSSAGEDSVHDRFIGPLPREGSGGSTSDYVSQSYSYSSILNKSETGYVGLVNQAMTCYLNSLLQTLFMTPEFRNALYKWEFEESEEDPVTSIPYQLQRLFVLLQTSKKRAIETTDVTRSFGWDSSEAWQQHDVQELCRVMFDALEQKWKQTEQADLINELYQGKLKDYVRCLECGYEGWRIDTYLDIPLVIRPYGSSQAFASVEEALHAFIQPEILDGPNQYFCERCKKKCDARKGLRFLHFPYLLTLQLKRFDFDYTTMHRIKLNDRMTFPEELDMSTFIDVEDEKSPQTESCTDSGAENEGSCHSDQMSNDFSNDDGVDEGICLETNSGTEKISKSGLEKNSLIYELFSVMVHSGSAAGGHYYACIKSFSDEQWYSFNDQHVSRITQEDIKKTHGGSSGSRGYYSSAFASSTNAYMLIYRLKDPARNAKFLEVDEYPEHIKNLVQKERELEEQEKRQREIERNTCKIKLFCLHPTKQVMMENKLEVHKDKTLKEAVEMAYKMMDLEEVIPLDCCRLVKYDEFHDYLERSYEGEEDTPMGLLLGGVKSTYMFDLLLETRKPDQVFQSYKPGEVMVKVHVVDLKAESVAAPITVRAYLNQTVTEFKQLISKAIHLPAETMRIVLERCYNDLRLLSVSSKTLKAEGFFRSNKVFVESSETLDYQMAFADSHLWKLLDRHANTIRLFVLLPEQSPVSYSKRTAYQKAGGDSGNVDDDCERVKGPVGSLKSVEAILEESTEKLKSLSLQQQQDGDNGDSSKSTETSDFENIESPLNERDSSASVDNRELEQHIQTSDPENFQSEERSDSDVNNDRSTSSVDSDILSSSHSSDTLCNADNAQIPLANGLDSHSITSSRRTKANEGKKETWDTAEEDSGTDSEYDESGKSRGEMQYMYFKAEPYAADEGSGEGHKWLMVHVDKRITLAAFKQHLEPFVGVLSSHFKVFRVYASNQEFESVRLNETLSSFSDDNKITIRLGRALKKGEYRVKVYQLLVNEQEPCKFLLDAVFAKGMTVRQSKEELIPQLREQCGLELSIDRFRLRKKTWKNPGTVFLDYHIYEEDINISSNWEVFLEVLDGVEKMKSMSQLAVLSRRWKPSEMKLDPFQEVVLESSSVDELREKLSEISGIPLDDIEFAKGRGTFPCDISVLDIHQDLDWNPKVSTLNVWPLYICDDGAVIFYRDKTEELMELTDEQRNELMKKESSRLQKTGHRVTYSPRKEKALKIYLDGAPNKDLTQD
Procedure, shortened: as §1

USP48 = biological target: T3, USP48 (UniProt Q86UV5)
T3 sequence (whole entry): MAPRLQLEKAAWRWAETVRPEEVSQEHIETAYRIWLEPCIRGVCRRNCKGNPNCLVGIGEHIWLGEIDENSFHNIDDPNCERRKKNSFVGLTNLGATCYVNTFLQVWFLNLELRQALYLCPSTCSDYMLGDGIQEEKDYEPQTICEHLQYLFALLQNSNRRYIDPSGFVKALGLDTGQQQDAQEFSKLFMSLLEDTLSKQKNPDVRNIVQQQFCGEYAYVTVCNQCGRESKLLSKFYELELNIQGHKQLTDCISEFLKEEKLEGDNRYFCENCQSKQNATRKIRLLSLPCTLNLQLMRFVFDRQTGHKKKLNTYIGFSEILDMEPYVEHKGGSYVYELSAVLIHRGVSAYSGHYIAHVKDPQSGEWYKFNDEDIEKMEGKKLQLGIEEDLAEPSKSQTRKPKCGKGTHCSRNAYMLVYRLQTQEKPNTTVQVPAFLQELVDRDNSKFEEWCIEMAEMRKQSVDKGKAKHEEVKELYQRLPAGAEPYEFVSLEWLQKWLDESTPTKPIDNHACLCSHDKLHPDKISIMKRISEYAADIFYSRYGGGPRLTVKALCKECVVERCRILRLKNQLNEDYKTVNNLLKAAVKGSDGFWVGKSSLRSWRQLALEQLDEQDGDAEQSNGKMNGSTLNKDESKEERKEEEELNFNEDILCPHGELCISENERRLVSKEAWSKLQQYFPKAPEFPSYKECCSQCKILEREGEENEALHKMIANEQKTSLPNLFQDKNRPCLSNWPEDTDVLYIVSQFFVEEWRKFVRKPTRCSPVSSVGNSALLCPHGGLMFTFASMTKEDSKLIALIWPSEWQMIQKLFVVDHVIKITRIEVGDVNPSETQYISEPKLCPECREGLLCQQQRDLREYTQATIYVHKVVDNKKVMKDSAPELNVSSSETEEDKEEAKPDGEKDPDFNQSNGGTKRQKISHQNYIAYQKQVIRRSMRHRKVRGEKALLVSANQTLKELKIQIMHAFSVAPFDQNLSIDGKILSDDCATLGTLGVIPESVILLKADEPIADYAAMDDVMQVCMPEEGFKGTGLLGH
Procedure, shortened: as §1

USP5 = biological target: T4, USP5 (UniProt P45974)
T4 sequence (whole entry): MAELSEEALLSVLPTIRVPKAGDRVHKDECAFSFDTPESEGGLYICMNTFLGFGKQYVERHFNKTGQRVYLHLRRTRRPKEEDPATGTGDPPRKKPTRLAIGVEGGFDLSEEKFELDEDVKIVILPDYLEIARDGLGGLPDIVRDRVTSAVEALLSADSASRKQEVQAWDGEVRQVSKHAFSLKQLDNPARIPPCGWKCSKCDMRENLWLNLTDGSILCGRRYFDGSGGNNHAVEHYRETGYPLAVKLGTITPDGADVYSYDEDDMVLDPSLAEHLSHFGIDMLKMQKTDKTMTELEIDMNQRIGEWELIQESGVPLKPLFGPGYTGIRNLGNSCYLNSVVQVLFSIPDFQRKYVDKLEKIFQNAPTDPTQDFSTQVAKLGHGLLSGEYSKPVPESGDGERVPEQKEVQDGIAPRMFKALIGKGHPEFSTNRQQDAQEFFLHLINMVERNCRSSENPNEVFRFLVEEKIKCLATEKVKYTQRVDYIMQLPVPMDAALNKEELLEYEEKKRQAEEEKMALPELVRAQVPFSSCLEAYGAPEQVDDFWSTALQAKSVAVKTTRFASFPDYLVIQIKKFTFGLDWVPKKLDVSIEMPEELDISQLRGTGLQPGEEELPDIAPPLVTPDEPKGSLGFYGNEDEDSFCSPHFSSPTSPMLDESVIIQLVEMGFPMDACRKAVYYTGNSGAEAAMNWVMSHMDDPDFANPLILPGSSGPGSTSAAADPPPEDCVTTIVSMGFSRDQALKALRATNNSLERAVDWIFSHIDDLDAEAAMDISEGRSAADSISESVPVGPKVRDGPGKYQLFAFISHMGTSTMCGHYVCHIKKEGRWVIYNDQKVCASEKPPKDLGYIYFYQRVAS
Procedure, shortened: as §1

USP54 = USP54 (UniProt Q70EL1)
Procedure, shortened: as §1

USP7 = USP7 (UniProt Q93009)
Procedure, shortened: as §1

USP8 = biological target: T5, USP8 (UniProt P40818)
T5 sequence (whole entry): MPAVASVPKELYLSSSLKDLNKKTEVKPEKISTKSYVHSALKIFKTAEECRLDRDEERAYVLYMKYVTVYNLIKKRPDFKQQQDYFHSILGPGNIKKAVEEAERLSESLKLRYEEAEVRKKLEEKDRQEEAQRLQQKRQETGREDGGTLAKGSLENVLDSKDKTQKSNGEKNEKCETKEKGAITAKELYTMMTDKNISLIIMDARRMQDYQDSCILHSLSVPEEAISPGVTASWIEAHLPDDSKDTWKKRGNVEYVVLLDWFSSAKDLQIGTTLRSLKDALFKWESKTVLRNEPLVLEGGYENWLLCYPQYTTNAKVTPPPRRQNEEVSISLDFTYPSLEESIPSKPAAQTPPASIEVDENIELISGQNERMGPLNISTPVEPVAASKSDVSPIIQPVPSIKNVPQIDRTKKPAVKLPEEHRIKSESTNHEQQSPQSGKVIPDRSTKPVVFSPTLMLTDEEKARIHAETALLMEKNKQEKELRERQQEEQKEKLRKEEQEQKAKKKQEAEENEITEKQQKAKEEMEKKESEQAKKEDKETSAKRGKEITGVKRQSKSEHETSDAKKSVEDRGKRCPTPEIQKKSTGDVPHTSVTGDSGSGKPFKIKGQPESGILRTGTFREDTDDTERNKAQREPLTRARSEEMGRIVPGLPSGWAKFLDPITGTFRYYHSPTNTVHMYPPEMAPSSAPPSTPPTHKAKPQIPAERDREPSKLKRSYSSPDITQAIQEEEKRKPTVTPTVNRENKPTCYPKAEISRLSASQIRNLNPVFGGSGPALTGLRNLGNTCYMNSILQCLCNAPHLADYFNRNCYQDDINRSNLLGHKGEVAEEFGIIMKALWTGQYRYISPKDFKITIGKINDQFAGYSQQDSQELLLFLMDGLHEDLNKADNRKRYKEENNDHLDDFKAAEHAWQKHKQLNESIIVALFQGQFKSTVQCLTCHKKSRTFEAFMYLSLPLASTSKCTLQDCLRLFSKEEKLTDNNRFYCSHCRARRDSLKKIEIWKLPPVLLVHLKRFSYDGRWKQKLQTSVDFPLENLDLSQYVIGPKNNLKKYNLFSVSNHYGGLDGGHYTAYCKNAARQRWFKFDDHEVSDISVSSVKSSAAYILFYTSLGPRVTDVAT
Procedure, shortened: as §1

USP9X = USP9X (UniProt Q93008)
Procedure, shortened: as §1

UniProt O00487 = biological target: UniProt O00487
Procedure, shortened: as §1

Measured: log2 ratio of Biotin-Ahx-Ub-VS probe labelling

Sequence of USP7 (Q93009 whole entry, looked up): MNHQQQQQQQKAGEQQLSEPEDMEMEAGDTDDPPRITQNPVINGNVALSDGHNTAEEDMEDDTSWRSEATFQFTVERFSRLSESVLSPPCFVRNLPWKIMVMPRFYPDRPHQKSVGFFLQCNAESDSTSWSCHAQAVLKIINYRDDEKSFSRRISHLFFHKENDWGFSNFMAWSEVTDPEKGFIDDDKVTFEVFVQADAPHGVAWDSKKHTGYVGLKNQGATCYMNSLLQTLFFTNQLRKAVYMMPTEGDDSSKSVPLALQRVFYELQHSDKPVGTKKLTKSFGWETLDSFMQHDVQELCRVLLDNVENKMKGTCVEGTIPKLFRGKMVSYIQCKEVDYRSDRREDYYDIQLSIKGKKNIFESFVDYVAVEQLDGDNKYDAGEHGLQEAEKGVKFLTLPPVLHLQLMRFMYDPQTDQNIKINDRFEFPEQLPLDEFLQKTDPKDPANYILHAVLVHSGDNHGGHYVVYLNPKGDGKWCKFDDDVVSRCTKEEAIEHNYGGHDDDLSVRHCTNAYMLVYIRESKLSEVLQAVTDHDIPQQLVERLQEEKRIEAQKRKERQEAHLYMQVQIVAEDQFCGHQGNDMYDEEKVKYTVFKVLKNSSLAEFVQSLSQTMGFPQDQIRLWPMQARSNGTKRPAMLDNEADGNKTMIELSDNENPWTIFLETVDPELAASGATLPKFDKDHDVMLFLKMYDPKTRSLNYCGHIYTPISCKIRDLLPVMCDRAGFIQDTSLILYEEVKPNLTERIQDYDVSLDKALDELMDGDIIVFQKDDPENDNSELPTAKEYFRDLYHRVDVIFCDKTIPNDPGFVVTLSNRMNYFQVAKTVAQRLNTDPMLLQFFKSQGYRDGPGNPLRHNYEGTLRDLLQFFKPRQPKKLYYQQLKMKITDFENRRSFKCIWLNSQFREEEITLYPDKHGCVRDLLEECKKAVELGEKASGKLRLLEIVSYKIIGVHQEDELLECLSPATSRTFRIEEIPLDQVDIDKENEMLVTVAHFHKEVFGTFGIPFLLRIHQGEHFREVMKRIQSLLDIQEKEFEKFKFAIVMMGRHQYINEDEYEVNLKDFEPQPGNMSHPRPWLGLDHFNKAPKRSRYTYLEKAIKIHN
Sequence of USP54 (Q70EL1 whole entry): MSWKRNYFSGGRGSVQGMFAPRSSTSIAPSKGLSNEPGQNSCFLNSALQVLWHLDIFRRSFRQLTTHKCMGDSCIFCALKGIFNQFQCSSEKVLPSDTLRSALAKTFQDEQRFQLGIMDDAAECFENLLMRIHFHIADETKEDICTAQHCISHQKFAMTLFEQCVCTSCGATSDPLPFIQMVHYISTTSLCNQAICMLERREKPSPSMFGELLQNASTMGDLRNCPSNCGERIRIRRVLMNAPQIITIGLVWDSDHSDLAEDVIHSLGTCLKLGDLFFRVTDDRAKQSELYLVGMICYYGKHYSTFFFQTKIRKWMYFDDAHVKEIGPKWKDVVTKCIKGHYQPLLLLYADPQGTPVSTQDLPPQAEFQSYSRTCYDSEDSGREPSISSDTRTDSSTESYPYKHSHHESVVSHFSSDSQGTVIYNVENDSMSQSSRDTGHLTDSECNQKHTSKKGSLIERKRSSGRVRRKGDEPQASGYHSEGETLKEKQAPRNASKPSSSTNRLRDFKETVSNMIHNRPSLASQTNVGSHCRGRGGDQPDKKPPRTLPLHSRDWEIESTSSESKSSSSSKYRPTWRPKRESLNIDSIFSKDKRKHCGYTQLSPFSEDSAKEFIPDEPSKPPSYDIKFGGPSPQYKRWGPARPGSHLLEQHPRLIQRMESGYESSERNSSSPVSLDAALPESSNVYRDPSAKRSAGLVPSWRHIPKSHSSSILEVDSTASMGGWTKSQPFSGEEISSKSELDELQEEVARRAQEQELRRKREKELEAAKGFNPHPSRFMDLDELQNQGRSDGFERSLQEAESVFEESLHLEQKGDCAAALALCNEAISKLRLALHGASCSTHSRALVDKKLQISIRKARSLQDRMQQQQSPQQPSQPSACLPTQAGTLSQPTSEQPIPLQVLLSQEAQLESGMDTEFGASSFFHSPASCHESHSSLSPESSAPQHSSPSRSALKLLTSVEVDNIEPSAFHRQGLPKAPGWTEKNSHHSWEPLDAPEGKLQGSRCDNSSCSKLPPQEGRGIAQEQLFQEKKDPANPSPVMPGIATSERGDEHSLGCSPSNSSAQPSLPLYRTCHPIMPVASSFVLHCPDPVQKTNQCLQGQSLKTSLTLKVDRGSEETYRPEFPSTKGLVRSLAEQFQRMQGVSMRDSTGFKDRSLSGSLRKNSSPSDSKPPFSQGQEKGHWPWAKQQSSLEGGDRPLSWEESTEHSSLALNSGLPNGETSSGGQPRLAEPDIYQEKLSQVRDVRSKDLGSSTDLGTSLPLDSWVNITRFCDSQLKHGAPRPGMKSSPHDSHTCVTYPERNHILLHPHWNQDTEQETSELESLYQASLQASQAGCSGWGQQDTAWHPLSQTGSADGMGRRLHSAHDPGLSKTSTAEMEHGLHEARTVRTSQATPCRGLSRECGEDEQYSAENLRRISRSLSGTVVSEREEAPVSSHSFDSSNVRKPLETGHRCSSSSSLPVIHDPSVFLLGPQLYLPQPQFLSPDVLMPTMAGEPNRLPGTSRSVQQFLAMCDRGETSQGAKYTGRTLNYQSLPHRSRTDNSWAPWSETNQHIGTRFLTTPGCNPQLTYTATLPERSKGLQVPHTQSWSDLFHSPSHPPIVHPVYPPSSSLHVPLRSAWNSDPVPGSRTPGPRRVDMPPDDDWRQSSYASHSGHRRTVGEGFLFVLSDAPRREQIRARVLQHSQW
Sequence of USP46 (P62068 whole entry): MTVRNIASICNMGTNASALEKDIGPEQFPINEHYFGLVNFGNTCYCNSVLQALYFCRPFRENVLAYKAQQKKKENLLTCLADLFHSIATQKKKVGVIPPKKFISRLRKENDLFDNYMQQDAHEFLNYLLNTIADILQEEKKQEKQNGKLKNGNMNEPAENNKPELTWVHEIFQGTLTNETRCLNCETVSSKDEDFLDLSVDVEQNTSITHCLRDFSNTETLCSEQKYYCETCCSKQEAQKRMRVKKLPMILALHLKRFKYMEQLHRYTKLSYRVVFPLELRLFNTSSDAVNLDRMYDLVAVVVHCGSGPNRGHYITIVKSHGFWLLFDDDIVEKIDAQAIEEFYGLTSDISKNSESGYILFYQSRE
Sequence of UniProt O00487 (O00487 whole entry): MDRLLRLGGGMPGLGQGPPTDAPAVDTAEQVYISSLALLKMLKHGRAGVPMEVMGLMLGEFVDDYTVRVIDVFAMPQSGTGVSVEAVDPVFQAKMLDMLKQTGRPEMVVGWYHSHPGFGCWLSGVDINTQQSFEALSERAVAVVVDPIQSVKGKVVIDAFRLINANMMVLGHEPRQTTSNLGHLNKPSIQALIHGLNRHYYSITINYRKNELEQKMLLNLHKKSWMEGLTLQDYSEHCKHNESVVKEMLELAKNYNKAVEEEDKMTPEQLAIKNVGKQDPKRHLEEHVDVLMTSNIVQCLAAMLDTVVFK

O=C(CCl)N[C@H]1CCS(=O)(=O)c2ccccc21
inactive: USP42 0.186 | USP46 0.0271 | USP47 -0.0612 | USP48 -0.022 | USP5 -0.472 | USP54 -0.274 | USP7 -0.346 | USP8 -0.0621 | USP9X -0.14 | UniProt O00487 -0.0201
